Source: the supplement of paper PMC11732987, “Enantioselective OTUD7B fragment discovery through chemoproteomics screening and high-throughput optimisation” (Communications Chemistry, 2025)

Columns and labels:
Test in all cases: log2 ratio of Biotin-Ahx-Ub-VS probe labelling (fragment/DMSO); higher = less target engagement (more negative = stronger competition), active = hit call of the paper (q ≤ 0.05, log2 ratio ≤ -1)
Conditions in all cases: compound concentration: 200 uM; treatment time: 3 h
[1] = biological target: USP9X (UniProt Q93008)
Summary of the method: (§1)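 HEK293T lysate in Tris/CHAPS/IGEPAL buffer with protease inhibitors (495 µg per sample) was given fragment at 200 µM or vehicle for 3 h, in triplicate. It then received Biotin-Ahx-Ub-VS at 0.5 µM final for 1 h. Labelled DUBs were NeutrAvidin-enriched, digested with LysC and trypsin, and run by diaPASEF LC-MS/MS. Values are average log2 fragment/vehicle ratios by unpaired t-test on global-median-normalised Spectronaut quantities of proteins with ≥2 unique peptides.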

[2] = biological target: UniProt O00487
Summary of the method: as §1

[3] = biological target: UniProt O00507
Summary of the method: as §1

[4] = biological target: UniProt P51784
Summary of the method: as §1

[5] = biological target: T1, UniProt Q5T2D3
T1 sequence (whole entry): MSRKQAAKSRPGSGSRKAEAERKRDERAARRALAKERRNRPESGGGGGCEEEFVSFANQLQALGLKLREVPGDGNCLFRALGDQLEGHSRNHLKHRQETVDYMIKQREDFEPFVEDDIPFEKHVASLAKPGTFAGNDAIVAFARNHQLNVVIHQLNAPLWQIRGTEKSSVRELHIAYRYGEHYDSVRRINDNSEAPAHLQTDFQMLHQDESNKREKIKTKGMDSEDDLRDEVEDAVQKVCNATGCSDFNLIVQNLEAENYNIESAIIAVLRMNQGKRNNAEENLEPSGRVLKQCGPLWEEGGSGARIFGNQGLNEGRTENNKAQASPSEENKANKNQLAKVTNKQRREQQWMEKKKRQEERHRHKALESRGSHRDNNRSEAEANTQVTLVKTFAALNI
Summary of the method: as §1

[6] = biological target: T2, UniProt Q8TE49
T2 sequence (whole entry): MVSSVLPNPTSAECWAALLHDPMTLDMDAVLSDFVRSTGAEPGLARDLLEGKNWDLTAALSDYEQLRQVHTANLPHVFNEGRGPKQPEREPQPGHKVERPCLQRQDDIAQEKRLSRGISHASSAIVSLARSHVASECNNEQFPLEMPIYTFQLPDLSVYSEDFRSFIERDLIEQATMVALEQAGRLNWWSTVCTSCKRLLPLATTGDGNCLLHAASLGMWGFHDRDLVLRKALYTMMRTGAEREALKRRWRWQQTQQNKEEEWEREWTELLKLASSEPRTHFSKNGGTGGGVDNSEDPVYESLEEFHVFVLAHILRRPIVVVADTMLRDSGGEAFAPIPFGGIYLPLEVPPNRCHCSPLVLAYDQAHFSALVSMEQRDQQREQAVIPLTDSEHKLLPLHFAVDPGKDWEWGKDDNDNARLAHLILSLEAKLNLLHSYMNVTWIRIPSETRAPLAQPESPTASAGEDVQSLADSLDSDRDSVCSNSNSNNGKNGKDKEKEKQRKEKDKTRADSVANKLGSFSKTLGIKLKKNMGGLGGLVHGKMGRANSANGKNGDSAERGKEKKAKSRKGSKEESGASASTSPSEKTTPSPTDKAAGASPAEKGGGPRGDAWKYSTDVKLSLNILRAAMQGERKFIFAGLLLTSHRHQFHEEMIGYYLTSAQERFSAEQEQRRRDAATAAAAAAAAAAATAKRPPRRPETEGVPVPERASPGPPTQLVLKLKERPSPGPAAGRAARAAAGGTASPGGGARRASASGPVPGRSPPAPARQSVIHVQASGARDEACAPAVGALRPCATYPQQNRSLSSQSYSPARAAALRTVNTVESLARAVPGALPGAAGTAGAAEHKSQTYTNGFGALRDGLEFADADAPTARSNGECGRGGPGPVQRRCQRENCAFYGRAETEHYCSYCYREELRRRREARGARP
Summary of the method: as §1

[7] = biological target: T3, UniProt Q9P2H5
T3 sequence (whole entry): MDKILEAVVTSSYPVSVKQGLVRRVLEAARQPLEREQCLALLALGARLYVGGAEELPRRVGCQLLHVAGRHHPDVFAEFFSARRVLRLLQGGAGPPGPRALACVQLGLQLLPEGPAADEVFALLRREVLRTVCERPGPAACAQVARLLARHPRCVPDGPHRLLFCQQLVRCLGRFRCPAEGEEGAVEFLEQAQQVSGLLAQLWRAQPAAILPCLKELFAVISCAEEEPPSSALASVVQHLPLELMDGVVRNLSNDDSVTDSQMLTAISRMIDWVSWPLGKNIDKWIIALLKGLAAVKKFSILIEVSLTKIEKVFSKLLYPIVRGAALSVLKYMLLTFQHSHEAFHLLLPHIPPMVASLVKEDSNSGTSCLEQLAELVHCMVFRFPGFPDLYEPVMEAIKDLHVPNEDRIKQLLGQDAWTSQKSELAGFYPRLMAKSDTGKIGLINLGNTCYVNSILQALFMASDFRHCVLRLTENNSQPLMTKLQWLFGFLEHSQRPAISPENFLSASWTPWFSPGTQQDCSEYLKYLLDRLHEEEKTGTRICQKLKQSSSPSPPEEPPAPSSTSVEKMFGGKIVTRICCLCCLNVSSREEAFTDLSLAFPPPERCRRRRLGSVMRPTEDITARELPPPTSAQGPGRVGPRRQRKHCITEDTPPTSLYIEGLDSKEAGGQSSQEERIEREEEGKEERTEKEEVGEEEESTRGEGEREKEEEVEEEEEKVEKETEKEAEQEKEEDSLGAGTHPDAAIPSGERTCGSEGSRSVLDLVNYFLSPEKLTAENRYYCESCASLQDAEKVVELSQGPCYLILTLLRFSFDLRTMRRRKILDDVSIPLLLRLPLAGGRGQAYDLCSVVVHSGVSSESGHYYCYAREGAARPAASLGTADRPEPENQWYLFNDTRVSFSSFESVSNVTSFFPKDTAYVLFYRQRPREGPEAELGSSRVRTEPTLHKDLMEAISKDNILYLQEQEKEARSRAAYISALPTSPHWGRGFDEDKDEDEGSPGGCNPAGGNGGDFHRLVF
Summary of the method: as §1

[8] = biological target: T4, UniProt Q9UGI0
T4 sequence (whole entry): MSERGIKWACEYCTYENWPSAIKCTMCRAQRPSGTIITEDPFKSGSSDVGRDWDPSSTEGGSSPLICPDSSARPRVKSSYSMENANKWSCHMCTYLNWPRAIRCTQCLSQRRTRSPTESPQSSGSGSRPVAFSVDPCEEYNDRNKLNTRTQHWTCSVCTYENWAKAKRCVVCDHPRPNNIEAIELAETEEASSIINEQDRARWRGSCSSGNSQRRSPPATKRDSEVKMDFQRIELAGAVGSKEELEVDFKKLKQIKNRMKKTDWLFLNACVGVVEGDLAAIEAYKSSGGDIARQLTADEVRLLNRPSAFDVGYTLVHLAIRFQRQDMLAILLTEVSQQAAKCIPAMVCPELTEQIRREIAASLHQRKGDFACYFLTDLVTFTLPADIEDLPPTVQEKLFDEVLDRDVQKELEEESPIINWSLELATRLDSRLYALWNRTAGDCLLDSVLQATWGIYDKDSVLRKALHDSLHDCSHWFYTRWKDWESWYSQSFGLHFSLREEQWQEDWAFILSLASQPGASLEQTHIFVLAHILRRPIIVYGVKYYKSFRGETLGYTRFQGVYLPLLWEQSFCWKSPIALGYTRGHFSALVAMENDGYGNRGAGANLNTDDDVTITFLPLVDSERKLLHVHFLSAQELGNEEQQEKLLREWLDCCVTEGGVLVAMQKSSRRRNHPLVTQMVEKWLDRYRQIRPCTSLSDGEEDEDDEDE
Summary of the method: as §1

[9] = biological target: T5, YOD1 (UniProt Q5VVQ6)
T5 sequence (whole entry): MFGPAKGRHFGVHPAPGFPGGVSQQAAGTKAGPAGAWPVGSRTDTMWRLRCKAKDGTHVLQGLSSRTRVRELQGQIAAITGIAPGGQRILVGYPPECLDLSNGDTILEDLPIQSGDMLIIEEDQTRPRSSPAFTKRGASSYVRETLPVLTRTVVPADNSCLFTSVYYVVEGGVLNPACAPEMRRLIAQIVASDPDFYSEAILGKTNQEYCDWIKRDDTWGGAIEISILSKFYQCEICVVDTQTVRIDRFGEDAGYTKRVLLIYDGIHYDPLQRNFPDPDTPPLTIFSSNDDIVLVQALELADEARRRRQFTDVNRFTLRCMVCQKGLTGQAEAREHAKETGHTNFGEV
Summary of the method: as §1

Measured: log2 ratio of Biotin-Ahx-Ub-VS probe labelling

UniProt O00487, sequence (O00487 whole entry): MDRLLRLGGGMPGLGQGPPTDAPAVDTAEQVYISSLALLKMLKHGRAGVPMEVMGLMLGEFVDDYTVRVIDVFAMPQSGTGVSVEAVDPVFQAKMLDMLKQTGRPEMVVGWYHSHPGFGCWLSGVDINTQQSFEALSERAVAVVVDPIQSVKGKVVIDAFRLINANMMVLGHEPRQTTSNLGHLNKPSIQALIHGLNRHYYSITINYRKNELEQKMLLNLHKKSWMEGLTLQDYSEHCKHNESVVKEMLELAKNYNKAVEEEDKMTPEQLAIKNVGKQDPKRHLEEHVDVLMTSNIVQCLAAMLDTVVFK
UniProt P51784, sequence (P51784 whole entry): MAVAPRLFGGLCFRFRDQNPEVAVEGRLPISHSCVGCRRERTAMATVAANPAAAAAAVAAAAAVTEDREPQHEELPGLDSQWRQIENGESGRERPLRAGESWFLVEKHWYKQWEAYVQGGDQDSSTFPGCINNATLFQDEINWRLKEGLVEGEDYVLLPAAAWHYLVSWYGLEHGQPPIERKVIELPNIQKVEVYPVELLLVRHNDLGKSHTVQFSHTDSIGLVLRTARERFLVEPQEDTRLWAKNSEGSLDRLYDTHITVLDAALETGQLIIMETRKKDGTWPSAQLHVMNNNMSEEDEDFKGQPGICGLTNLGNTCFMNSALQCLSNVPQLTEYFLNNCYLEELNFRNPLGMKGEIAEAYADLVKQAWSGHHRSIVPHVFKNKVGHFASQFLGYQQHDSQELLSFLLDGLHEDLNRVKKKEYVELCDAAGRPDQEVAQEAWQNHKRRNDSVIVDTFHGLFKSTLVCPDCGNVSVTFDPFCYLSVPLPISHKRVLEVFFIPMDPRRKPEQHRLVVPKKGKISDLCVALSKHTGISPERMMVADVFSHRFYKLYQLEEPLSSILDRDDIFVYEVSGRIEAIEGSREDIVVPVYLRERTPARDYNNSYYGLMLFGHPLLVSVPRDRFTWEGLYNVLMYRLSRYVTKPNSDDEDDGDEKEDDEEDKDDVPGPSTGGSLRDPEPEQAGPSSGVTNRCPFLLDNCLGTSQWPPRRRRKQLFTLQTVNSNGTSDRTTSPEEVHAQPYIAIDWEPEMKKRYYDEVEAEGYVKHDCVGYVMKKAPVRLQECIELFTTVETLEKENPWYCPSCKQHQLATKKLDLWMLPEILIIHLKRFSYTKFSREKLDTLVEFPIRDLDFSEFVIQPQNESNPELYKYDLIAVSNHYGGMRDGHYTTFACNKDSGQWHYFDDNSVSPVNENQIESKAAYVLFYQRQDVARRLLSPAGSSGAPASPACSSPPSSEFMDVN
UniProt O00507, sequence (O00507 whole entry): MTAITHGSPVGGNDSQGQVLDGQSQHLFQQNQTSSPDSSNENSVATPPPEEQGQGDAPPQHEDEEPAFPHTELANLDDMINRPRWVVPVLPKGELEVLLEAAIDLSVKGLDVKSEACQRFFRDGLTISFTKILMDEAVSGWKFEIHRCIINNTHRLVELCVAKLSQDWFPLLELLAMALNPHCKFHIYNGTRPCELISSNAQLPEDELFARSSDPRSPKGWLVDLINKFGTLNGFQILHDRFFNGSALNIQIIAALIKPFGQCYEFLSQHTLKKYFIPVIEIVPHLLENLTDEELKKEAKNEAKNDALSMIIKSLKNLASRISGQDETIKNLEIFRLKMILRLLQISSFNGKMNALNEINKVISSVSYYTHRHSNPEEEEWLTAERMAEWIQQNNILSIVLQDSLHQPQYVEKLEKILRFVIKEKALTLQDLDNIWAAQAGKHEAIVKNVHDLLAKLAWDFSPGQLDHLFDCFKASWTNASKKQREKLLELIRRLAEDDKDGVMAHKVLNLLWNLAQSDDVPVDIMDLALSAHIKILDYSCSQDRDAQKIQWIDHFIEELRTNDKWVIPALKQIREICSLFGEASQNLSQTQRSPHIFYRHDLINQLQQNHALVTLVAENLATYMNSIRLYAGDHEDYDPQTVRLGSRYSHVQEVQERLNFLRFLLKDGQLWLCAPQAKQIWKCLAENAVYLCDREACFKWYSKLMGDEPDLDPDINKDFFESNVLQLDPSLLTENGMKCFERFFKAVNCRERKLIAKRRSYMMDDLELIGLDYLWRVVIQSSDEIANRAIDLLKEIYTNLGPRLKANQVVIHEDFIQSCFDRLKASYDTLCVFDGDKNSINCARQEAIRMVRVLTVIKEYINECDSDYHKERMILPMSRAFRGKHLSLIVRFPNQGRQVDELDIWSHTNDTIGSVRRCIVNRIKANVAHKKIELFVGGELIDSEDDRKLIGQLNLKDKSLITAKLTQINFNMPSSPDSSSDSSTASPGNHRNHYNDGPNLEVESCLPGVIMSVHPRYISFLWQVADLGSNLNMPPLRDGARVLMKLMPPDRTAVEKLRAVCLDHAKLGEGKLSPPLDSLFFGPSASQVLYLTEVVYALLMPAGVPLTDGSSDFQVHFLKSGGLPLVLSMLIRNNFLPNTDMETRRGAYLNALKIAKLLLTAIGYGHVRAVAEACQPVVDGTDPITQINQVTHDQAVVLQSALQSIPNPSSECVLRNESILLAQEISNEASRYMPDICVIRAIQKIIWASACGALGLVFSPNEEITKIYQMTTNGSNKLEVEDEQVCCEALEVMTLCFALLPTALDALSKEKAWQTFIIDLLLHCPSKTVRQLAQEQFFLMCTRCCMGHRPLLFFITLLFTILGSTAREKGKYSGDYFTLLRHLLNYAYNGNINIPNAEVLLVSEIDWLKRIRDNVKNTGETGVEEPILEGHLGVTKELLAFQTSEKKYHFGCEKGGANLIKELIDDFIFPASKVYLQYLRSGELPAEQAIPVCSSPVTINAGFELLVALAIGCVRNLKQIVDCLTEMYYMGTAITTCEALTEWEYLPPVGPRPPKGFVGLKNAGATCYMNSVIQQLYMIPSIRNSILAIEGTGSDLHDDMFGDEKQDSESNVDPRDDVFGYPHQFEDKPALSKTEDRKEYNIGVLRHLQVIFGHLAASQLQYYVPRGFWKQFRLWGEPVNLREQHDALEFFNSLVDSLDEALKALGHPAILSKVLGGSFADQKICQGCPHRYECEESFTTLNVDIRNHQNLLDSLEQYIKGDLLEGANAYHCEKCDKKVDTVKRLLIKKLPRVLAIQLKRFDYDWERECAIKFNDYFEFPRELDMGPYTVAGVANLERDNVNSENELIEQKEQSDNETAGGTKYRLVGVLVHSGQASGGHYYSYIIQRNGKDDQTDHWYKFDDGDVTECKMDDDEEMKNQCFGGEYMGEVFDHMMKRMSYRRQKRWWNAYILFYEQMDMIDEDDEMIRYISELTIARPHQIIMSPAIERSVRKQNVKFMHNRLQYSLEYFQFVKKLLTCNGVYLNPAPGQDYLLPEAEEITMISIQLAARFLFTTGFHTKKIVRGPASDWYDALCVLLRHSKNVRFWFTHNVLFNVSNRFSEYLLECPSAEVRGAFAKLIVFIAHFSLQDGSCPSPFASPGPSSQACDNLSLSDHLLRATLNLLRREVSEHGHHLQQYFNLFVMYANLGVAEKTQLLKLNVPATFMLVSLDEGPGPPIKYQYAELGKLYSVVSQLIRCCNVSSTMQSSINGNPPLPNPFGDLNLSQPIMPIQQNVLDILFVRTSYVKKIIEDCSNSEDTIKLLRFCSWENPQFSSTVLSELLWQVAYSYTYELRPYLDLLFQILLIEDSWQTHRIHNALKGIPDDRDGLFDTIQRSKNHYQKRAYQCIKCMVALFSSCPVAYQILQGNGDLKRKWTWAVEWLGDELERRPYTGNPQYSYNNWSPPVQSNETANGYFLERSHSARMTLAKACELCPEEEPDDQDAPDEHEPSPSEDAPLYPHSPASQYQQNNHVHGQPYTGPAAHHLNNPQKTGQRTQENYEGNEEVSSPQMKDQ

O=C(CCl)Nc1cc2c(cc1Cl)OCCO2
inactive: [1] -0.246 | [2] -0.0671 | [3] 0.223 | [4] 0.121 | [5] -0.437 | [6] -0.908 | [7] -0.253 | [8] -0.402 | [9] 0.302
